Assay in all cases: growth (OD600 after 10 h); higher = more growth (less inhibition)
Assay [1] deals with E. coli TESEC Alr+ wild-type control. Conditions: compound 0.1 mM; raw OD600 reference: median of DMSO wells 0.241, cell-free background 0.041. How it is done:
(§1)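 TESEC Mtb Alr E. coli, or the Alr+ wild-type control, in 384-well plates with Prestwick library compounds at 0.1 mM and 1% DMSO, across arabinose induction levels of 1E3 to 1E7 nM. Growth is read as OD600 after 10 h at 37 °C in triplicate biological replicates.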

Assay [2] has as its system E. coli TESEC Mtb Alr. As to conditions: compound 0.1 mM. Here is the method:
as §1

Another assay relates to E. coli TESEC Mtb Asd. Conditions: compound 0.1 mM. Here is the method:
(§2)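 TESEC E. coli strains in which the native enzyme is deleted and replaced by arabinose-inducible Mtb Asd, DapB, CysH or TrpD, each grown in its selective medium. Strains were screened against the Prestwick library at 0.1 mM and 1% DMSO in 384-well format at low and high arabinose induction. Growth is read as OD600 after 10 h in triplicate.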

The subject of a further assay is E. coli TESEC Mtb DapB. Conditions: compound 0.1 mM. Here is the method: as §2
For assay [3], the system named is E. coli TESEC Alr+ wild-type control. Conditions: compound 0.1 mM; raw OD600 reference: median of DMSO wells 0.49, cell-free background 0.052. How it is done: (§3)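 TESEC Mtb Alr E. coli (ΔaraC ΔtolC ΔentC Δalr ΔdadX, arabinose-inducible Mtb Alr) or the Alr+ wild-type control strain, grown in defined M9-fructose medium without D-alanine in 96-well plates with Prestwick library compounds at 0.1 mM and 1% DMSO. Low Alr induction is 0.1 µM arabinose and high induction is 10 mM arabinose.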

Assay [4] deals with E. coli TESEC Mtb Alr. As to conditions: compound 0.1 mM. How it is done:
as §3
The source holds these as a separate data set.

[5] abbreviates: arabinose 1000 nM, raw OD600 reference: median of DMSO wells 0.294, cell-free background 0.041.
[6] abbreviates: arabinose 10000 nM, raw OD600 reference: median of DMSO wells 0.264, cell-free background 0.041.
[7] abbreviates: arabinose 100000 nM, raw OD600 reference: median of DMSO wells 0.201, cell-free background 0.041.
The mark [8] stands for this setting: arabinose 1000000 nM, raw OD600 reference: median of DMSO wells 0.193, cell-free background 0.041.
Setting [9] is: arabinose 10000000 nM, raw OD600 reference: median of DMSO wells 0.146, cell-free background 0.041.
The mark [10] stands for this setting: arabinose induction (level): High, raw OD600 reference: median of DMSO wells 0.331, cell-free background 0.041.
The mark [11] stands for this setting: arabinose induction (level): Low, raw OD600 reference: median of DMSO wells 0.417, cell-free background 0.041.
Where [12] appears, read: arabinose induction (level): High, raw OD600 reference: median of DMSO wells […], cell-free background 0.041.
[13] abbreviates: arabinose induction (level): Low, raw OD600 reference: median of DMSO wells 0.227, cell-free background 0.041.
The mark [14] stands for this setting: arabinose 100 nM, raw OD600 reference: median of DMSO wells 0.413, cell-free background 0.052.
Where [15] appears, read: arabinose 10000000 nM, raw OD600 reference: median of DMSO wells […], cell-free background 0.052.

± gives the standard deviation of the averaged measurements.

On to `C[C@]12CC[C@@H]3c4ccc(O)cc4CC[C@H]3[C@@H]1CC[C@@H]2O` [Estradiol-17 beta], for which the growth in assay [1] turned out to be 0.125 ± 0.012; in the assay with E. coli TESEC Mtb Alr [2] (setting [5]), 0.118 ± 0.052; in the assay with E. coli TESEC Mtb Alr [2] (setting [6]), 0.214 ± 0.0069; in the assay on E. coli TESEC Mtb Alr [2] (setting [7]) it was 0.157 ± 0.011; in the assay with E. coli TESEC Mtb Alr [2] (setting [8]), 0.129 ± 0.0023; with E. coli TESEC Mtb Alr [2] (setting [9]), 0.141 ± 0.0021. For the same molecule, the growth is 0.199 ± 0.0073 in the assay with E. coli TESEC Mtb Asd (setting [10]); 0.22 ± 0.0098 in the assay on E. coli TESEC Mtb Asd (setting [11]); 0.196 ± 0.0064 in the assay with E. coli TESEC Mtb DapB (setting [12]); 0.204 ± 0.012 with E. coli TESEC Mtb DapB (setting [13]); 0.43 ± 0.017 in assay [3]; 0.399 ± 0.012 in the assay on E. coli TESEC Mtb Alr [4] (setting [14]). The growth with E. coli TESEC Mtb Alr [4] (setting [15]) worked out at 0.218 ± 0.0046.

On to `CN1C2CCCC1CC(NC(=O)c1nn(C)c3ccccc13)C2` (configuration not stated) [Granisetron], for which the growth came to 0.208 ± 0.0038 in assay [1]; 0.301 ± 0.026 with E. coli TESEC Mtb Alr [2] (setting [5]); 0.2743 ± 0.0024 with E. coli TESEC Mtb Alr [2] (setting [6]); 0.171 ± 0.0068 in the assay with E. coli TESEC Mtb Alr [2] (setting [7]); 0.213 ± 0.014 in the assay with E. coli TESEC Mtb Alr [2] (setting [8]); 0.126 ± 0.0041 in the assay on E. coli TESEC Mtb Alr [2] (setting [9]). The growth worked out at 0.28 ± 0.063 with E. coli TESEC Mtb Asd (setting [10]); 0.379 ± 0.08 in the assay on E. coli TESEC Mtb Asd (setting [11]); 0.202 ± 0.022 with E. coli TESEC Mtb DapB (setting [12]); 0.238 ± 0.015 in the assay with E. coli TESEC Mtb DapB (setting [13]); 0.549 ± 0.068 in assay [3]; 0.424 ± 0.0065 in the assay with E. coli TESEC Mtb Alr [4] (setting [14]). Also, in the assay with E. coli TESEC Mtb Alr [4] (setting [15]), the growth came out at 0.351 ± 0.0039.

Regarding `Nc1nnc(-c2cccc(Cl)c2Cl)c(N)n1` [Lamotrigine], the growth in assay [1] was found to be 0.14 ± 0.0084; with E. coli TESEC Mtb Alr [2] (setting [5]), 0.206 ± 0.028; in the assay with E. coli TESEC Mtb Alr [2] (setting [6]), 0.203 ± 0.0052; in the assay on E. coli TESEC Mtb Alr [2] (setting [7]), 0.216 ± 0.014; with E. coli TESEC Mtb Alr [2] (setting [8]) it was 0.21 ± 0.0054; in the assay with E. coli TESEC Mtb Alr [2] (setting [9]), 0.179 ± 0.0078. Further, the growth came out at 0.236 ± 0.025 in the assay on E. coli TESEC Mtb Asd (setting [10]); 0.168 ± 0.019 with E. coli TESEC Mtb Asd (setting [11]); 0.213 ± 0.015 in the assay with E. coli TESEC Mtb DapB (setting [12]); 0.132 ± 0.0074 with E. coli TESEC Mtb DapB (setting [13]); 0.46 ± 0.021 in assay [3]; 0.413 ± 0.029 in the assay on E. coli TESEC Mtb Alr [4] (setting [14]). For the same molecule, in the assay on E. coli TESEC Mtb Alr [4] (setting [15]), the growth was 0.386 ± 0.029.

Take `C[C@]12C=CC(=O)C=C1CC[C@H]1[C@@H]3C[C@@H](O)[C@](O)(C(=O)CO)[C@@]3(C)C[C@H](O)[C@@]12F` [Triamcinolone]: the growth in assay [1] worked out at 0.222 ± 0.0077; in the assay on E. coli TESEC Mtb Alr [2] (setting [5]) it was 0.256 ± 0.033; in the assay with E. coli TESEC Mtb Alr [2] (setting [6]) it was 0.266 ± 0.0064; in the assay with E. coli TESEC Mtb Alr [2] (setting [7]), 0.157 ± 0.014; in the assay on E. coli TESEC Mtb Alr [2] (setting [8]), 0.142 ± 0.0088; in the assay with E. coli TESEC Mtb Alr [2] (setting [9]) it was 0.127 ± 0.0023. For the same molecule, the growth in the assay with E. coli TESEC Mtb Asd (setting [10]) worked out at 0.222 ± 0.011; in the assay on E. coli TESEC Mtb Asd (setting [11]), 0.452 ± 0.014; in the assay on E. coli TESEC Mtb DapB (setting [12]), 0.191 ± 0.014; in the assay on E. coli TESEC Mtb DapB (setting [13]), 0.229 ± 0.022; in assay [3], 0.451 ± 0.037; with E. coli TESEC Mtb Alr [4] (setting [14]), 0.4315 ± 0.0037. For the same molecule, in the assay on E. coli TESEC Mtb Alr [4] (setting [15]), the growth stood at 0.306 ± 0.03.

The values above are taken from the supplement of paper PMC9262897, “Low-cost anti-mycobacterial drug discovery using engineered E. coli” (Nature Communications, 2022).
